The results in this text go back to PubChem BioAssay (NCATS).

Where “and” joins values, the source holds several entries; their conditions need not be identical. Identical values can stand only once. Values without a mark were called inactive. Results filed as inconclusive are left out. The source holds several records for some structures; these can differ, active in one and inactive in another. Calls of active or inactive are those of the source. Unless noted, the call rests on the fitted dose curve; in most records, active means well fitted curve in the direction sought with a large enough effect; inconclusive means small, poorly fitted or top-dose-only effect, or another doubt; inactive means no such curve, though single readings can be large; an effect the other way counts as inactive or inconclusive.

One assay has as its system Hek293T. Nature of the assay: Primary qHTS to identify gynecologic anti-cancer compounds using libraries of approved drugs and bioactive compounds (AID 1345084). Further: nearly all actives have a fitted effect of over 55% in size. Further: potency means the concentration at half of the fitted maximal effect. As to conditions: Gynecologic cancer cell panel viability, ATPlite luminescence, 48 h, control line for the selectivity index; series mostly up to 57.5 µM. The method in brief:
(§1)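 48 h compound exposure at 37 C, 5% CO2; five-point qHTS. ATPlite luminescence readout of cell ATP.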
(In general: Quantitative high-throughput screening tests each substance at several concentrations.)

A further assay has as its system JEG-3. Described as above. As to conditions: Gynecologic cancer cell panel viability, ATPlite luminescence, 48 h; series mostly up to 57.5 µM. The method in brief: as §1
The next assay has as its system SKOV3. The assay is described as above. To be noted: Gynecologic cancer cell panel viability, ATPlite luminescence, 48 h; series mostly up to 57.5 µM. An outline of the steps: as §1
Assay [1] can be described thus: Drug repurposing screens with cells derived from glioblastoma tumor samples (AID 1345199). Further: nearly all actives have a fitted effect of over 40% in size. Further: potency means the concentration at half of the fitted maximal effect. On activity, negative = cell killing: on the % scale 0 is the no-effect control and ±100 the full control effect. As to conditions: GBM patient neurospheres viability, ATP luminescence, 48 h. An outline of the steps: (§2)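 Primary testing used CD133+ neurospheres from four GBM patients, seven concentrations, 48 h exposure and ATP-based viability; confirmation added three slower-growing patient lines.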

The subject of a further assay is OV90. As to the kind of experiment: Primary qHTS to identify gynecologic anti-cancer compounds using libraries of approved drugs and bioactive compounds (AID 1345084). Further: nearly all actives have a fitted effect of over 55% in size. Further: potency means the concentration at half of the fitted maximal effect. To be noted: Gynecologic cancer cell panel viability, ATPlite luminescence, 48 h; series mostly up to 57.5 µM. The method in brief:
as §1

Another assay deals with Tov-21-G. Described as above. As to conditions: Gynecologic cancer cell panel viability, ATPlite luminescence, 48 h; series mostly up to 57.5 µM. An outline of the steps: as §1
In general terms: In ATP-based viability assays light output follows the ATP content of the culture.

In a further assay the test system is Tov112D. The assay is described as above. To be noted: Gynecologic cancer cell panel viability, ATPlite luminescence, 48 h; series mostly up to 57.5 µM. The method in brief:
as §1

Another assay relates to astro. As to the kind of experiment: Drug repurposing screens with cells derived from glioblastoma tumor samples (AID 1345199). Further: nearly all actives have a fitted effect of over 40% in size. Further: potency means the concentration at half of the fitted maximal effect. On activity, negative = cell killing: on the % scale 0 is the no-effect control and ±100 the full control effect. To be noted: viability, ATP luminescence, 48 h; series mostly up to 45.9 µM. The method in brief: as §2
Assay [2] addresses Nuclear receptor subfamily 1 group I member 2 (Rattus norvegicus) (UniProt Q9R1A7). Nature of the assay: qHTS assay for small molecule activators of the rat pregnane X receptor (rPXR) signaling pathway (AID 651751; call rule not given here; further: 0% is about no effect). To be noted: rPXR reporter cells, luciferase (One-Glo), 24 h.
Assay [3] is described as follows: qHTS assay for small molecule activators of the human pregnane X receptor (PXR) signaling pathway (AID 720659; call rule not given here; further: 0% is about no effect).
The next assay relates to PA-1. Nature of the assay: Primary qHTS to identify gynecologic anti-cancer compounds using libraries of approved drugs and bioactive compounds (AID 1345084). Further: nearly all actives have a fitted effect of over 55% in size. Further: potency means the concentration at half of the fitted maximal effect. To be noted: Gynecologic cancer cell panel viability, ATPlite luminescence, 48 h; series mostly up to 57.5 µM. An outline of the steps: as §1
Where [4] appears, read: at 46.1 µM (top of the series), tumour line C.
Where [5] appears, read: at 45.9 µM (top of the series), tumour line B.
Where [6] appears, read: at 45.9 µM (top of the series), tumour line D.
Where [7] appears, read: at 46 µM (top of the series), tumour line A.

Chain of Nuclear receptor subfamily 1 group I member 2 (Rattus norvegicus) (Q9R1A7 whole entry, looked up): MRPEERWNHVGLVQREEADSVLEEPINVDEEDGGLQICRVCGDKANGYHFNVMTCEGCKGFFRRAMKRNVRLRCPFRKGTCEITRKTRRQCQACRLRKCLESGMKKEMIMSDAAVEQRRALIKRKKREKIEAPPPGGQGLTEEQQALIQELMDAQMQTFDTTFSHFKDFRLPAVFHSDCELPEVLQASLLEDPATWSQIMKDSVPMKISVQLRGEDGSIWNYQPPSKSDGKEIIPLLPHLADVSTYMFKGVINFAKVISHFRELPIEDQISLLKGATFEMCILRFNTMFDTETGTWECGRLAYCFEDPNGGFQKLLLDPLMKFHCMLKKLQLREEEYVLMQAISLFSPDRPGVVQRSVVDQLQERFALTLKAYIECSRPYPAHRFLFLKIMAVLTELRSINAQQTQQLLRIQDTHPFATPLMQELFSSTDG

In the case of `CN1CCCC(n2nc(Cc3ccc(Cl)cc3)c3ccccc3c2=O)CC1` (stereo not given), the Potency entry in the assay on Hek293T, in the assay on JEG-3 and in the assay with SKOV3 was “inactive” in each case. The activity, negative = cell killing in assay [1] (setting [4]) is 4.16%. Moreover, the values for the Potency in [1] (tumour line A) and in assay [1] (tumour line D) were 11.2 µM (active) and 14.1 µM (active), respectively.

In the case of `CC(=O)CC(c1ccccc1)c1c(O)c2ccccc2oc1=O` (stereo not given), the Potency result in the assay with Hek293T, in the assay on JEG-3, with OV90, in the assay with Tov-21-G, in the assay on Tov112D and in the assay with astro was “inactive” in each case. The activity, negative = cell killing in assay [1] (setting [5]) was -11.1% and -14.3%; in assay [1] (setting [6]) it was 1.21% and -22.4%; in assay [1] (setting [7]), -22%; in assay [1] (setting [4]) it was -1.82% and -1.98%. The max response in assay [2] was 2.18%. Also, the outcome in [3] was inactive.

Turning to `CCCc1nc(C)c2c(=O)[nH]c(-c3cc(S(=O)(=O)N4CCN(CC)CC4)ccc3OCC)nn12`, the Potency entry in the assay on Hek293T, in the assay with JEG-3, in the assay on OV90, in the assay with SKOV3, in the assay with Tov-21-G and in the assay on Tov112D was “inactive” each time. Besides, the Potency result with astro was “inactive”. Besides, the activity, negative = cell killing is -13% in [1] (setting [5]), -20.9% in [1] (setting [6]) and -8.37% in [1] (setting [4]). Also, in assay [1] (tumour line A), the Potency is 17.8 µM (active).

As to `O=c1cc(O)c(Cl)c[nH]1`, the Potency entry with Hek293T, in the assay with JEG-3, in the assay with OV90, in the assay on SKOV3, with Tov-21-G and in the assay with Tov112D was “inactive” each time. Besides, the Potency result in the assay on astro is “inactive”. Besides, the activity, negative = cell killing in assay [1] (setting [5]) is -16%; in [1] (setting [6]), 7.88%; in [1] (setting [7]), -15.8%; in [1] (setting [4]), -29.9%.

On to `CC(=O)[C@H]1CC[C@H]2[C@@H]3CC=C4C[C@@H](O)CC[C@]4(C)[C@H]3CC[C@]12C`, for which the Potency entry with Hek293T, in the assay on JEG-3, in the assay on OV90, in the assay on PA-1, in the assay on SKOV3 and with Tov-21-G was “inactive” throughout. Further, the Potency result in the assay with Tov112D and with astro was “inactive” throughout. The results for the activity, negative = cell killing in assay [1] (setting [5]) and in [1] (setting [4]) were -3.14% and 6.87%, respectively.

For the compound `CC(C)(Sc1cc(C(C)(C)C)c(O)c(C(C)(C)C)c1)Sc1cc(C(C)(C)C)c(O)c(C(C)(C)C)c1`, the Potency result in the assay with Hek293T, in the assay with JEG-3, in the assay with OV90, with PA-1, in the assay on SKOV3 and in the assay with Tov-21-G was “inactive” each time. Moreover, the Potency entry in the assay on Tov112D and with astro was “inactive” throughout. Further, the activity, negative = cell killing in [1] (at 20 µM (top of the series), tumour line C) is -9.49%; in assay [1] (at 21.2 µM (top of the series), tumour line B), -22%. Also, the Potency in assay [1] (tumour line A) is 4.47 µM (active).

Consider `NNC(=O)c1ccncc1`, for which the Potency entry in the assay with Hek293T, with JEG-3, with OV90, in the assay on PA-1, with SKOV3 and in the assay with Tov-21-G was “inactive” in each case. Moreover, in the assay with Tov112D, the Potency result is “inactive”. For the same compound, the activity, negative = cell killing in [1] (setting [5]) was -4.35%; in assay [1] (setting [6]) it was -4.61%; in assay [1] (setting [4]) it was -1.87%. In [2], the max response is 6.47%. Also, the result in assay [3] was inactive.

For the compound `CCC(=O)O[C@]1(C(=O)CCl)[C@@H](C)C[C@H]2[C@@H]3CCC4=CC(=O)C=C[C@]4(C)[C@@]3(F)[C@@H](O)C[C@@]21C`, the Potency result in the assay with Hek293T, with JEG-3, in the assay with OV90, in the assay with PA-1, in the assay with Tov-21-G and with Tov112D was “inactive” throughout. Also, in the assay on astro, the Potency result was “inactive”. For the same compound, the activity, negative = cell killing in [1] (setting [5]) was -2.08%; in assay [1] (setting [6]), 0.817%; in [1] (setting [4]), 10.1%.

In the case of `CCc1c2c(nc3ccc(OC(=O)N4CCC(N5CCCCC5)CC4)cc13)-c1cc3c(c(=O)n1C2)COC(=O)[C@]3(O)CC`, the Potency entry in the assay with Hek293T, in the assay with JEG-3, with OV90 and in the assay on Tov-21-G was “inactive” each time. For the same compound, the Potency was 12.6 µM (active) with PA-1, 10 µM (active) with Tov112D and 1 µM (active) in assay [1] (tumour line A). Also, the activity, negative = cell killing in assay [1] (setting [4]) was -5.46%.

For the compound `Cc1ccnc2c1NC(=O)c1cccnc1N2C1CC1`, the Potency entry in the assay with Hek293T, in the assay with JEG-3, in the assay with OV90, in the assay with PA-1, with Tov-21-G and in the assay with Tov112D was “inactive” in each case. Besides, in the assay with astro, the Potency entry is “inactive”. The activity, negative = cell killing in assay [1] (setting [5]) was -8.19%; in [1] (setting [6]), 4.3%; in assay [1] (setting [7]) it was -21.5%; in [1] (setting [4]), -3.33%. In addition, the max response in assay [2] is -6.61%. Moreover, the call in assay [3] was inactive.

Take `Nc1nc(F)nc2c1ncn2[C@@H]1O[C@H](CO)[C@@H](O)[C@@H]1O`: the Potency entry in the assay with Hek293T, in the assay with JEG-3, with OV90, in the assay on PA-1, in the assay on SKOV3 and in the assay on astro was “inactive” throughout. In addition, the Potency in the assay on Tov112D is 17.8 µM (active); in assay [1] (tumour line A), 10 µM (active); in assay [1] (tumour line D), 20 µM (active). The activity, negative = cell killing was -27.2% in assay [1] (setting [5]); -19% and -29.8% in assay [1] (setting [4]).
